Bioassay records as filed in PubChem.
An excerpt weighted towards active compounds, which were near 27% of everything screened.
CYP2C19 activ – activators of human cytochrome P450 2C19; recombinant CYP2C19, luciferin-H EGE luminescence; stronger effect = higher value; 0 = fully inhibited enzyme, 1 = untreated enzyme; AID 1025; activation factor at 5 µM; 96,000 tested, under 10 active; P33261;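 active = activation factor of at least 2 at 5 µM in the primary screen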
sEH act – soluble epoxide hydrolase (human) activation | purified human sEH enzymatic activity, activator screen | activation, % at 2 µM | P34913 | 91,000 tested, 0.04% active; in the data active = activation above about 37%
CYP2C9 inh – blocks human cytochrome P450 2C9; inhibition, % at 5 µM; CYP2C9 Supersomes, luciferin-H conversion, luminescence; 96,000 tested, 20% active; AID 777;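 active = blocking of liver enzyme CYP2C9 beyond about 50% at 5 µM, limit read from the data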
Target sequence (P11712 whole entry, looked up): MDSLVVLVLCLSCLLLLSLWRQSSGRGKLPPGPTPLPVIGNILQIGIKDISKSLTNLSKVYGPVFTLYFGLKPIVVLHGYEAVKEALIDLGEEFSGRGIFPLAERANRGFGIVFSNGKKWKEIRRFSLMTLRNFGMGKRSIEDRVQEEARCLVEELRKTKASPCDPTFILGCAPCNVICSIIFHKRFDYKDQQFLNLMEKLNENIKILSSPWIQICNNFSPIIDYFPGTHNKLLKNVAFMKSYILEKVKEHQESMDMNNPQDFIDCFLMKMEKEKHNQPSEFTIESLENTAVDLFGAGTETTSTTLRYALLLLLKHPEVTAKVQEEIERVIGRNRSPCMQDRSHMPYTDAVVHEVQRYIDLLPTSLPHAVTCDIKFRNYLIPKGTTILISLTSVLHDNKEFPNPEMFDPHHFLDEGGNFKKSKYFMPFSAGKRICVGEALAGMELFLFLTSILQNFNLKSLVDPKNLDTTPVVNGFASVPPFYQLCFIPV
CYP2C19 inhib – human CYP2C19 inhibition; P33261; CYP2C19 Supersomes, luciferin-H EGE luminescence, 30 min; inhibition, % at 5 µM; 96,000 tested, 21% active; AID 778;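 active = CYP2C19 inhibition above a set limit at 5 µM in the primary screen, cut at about 50% in these data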
CYP2C9 activ – increases human cytochrome P450 2C9 activity. P11712. recombinant CYP2C9, luciferin-H conversion, luminescence; stronger effect = higher value; factor 1 = untreated enzyme, 0 = blocked. activation factor at 5 µM. 96,000 tested, 1.4% active. AID 1024;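 active = activation factor of 2 or more for CYP2C9 at a 5 µM dose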
sEH inhibitor – blocks human soluble epoxide hydrolase activity | 91,000 tested, 0.34% active | inhibition, % at 2 µM | recombinant human sEH enzymatic activity assay | P34913; in the data active = inhibition above about 80%
Large screens that a line does not name were inactive.

CC(C)(C)C(=O)Nc1ccc(Oc2ccc3c(c2)C(=O)N(c2ccc(O)cc2)C3=O)cc1	none
O=S(=O)(NC1CCN(Cc2ccccc2)CC1)c1cccc(S(=O)(=O)N2CCOCC2)c1	CYP2C19 inhib 54
CN(C)c1ccc(/C=N\NC(=S)SCN2C(=O)C3CCC(C)(C2=O)C3(C)C)cc1 (stereo unspecified)	none (no result: CYP2C19 activ, CYP2C9 inh, CYP2C19 inhib, CYP2C9 activ)
CCOC(=O)CN(C(=O)CN1CCC(n2nnc3cc(C)ccc32)CC1)c1ccccc1	CYP2C9 inh 55
COc1ccc(S(=O)(=O)N2CCN(Cc3c[nH]c4ccccc34)CC2)cc1	CYP2C19 inhib 52
N#Cc1c(SCC(=O)N2CCOCC2)nsc1SCC(=O)N1CCOCC1	none
COc1ccc(-c2ncc3ccccn23)cc1	CYP2C19 inhib 62
O=C1OCCC1S(=O)(=O)c1ccc2ccccc2c1 (stereo unspecified)	CYP2C9 activ 5
CCCOc1cccc(-c2cc(C(=O)NNC(=S)NCC)c3ccccc3n2)c1	CYP2C9 inh 70
CCn1c(CNc2ccccc2Cl)nnc1SCC(=O)NCc1ccccc1	none
COc1cccc(-n2c(SCC(N)=O)nc3c([nH]c4ccccc43)c2=O)c1	CYP2C9 inh 52 (no result: sEH act, sEH inhibitor)
O=C1CN(C(=O)c2ccco2)C(c2ccccc2)c2cc(Cl)ccc2N1 (stereo unspecified)	CYP2C9 inh 71.4, CYP2C19 inhib 58.8
CCn1c(SCC(=O)Nc2nc(C)c(C)s2)nnc1-c1ccco1	CYP2C19 inhib 80
CC1(C)CN(c2ccccc2)N(Cc2ccc(F)cc2)C1=O	CYP2C19 inhib 60
O=C(CCCN1C(=O)c2ccccc2C1=O)NCCC1=CCCCC1	CYP2C9 inh 61.5
Cc1nnsc1C(=O)Nc1cc(Cl)ccc1Cl	none (no result: CYP2C19 activ, CYP2C9 inh, CYP2C19 inhib, CYP2C9 activ)
CCOC(=O)c1cnc(SC2CC(=O)N(c3ccc(C)cc3)C2=O)nc1N (stereo unspecified)	none
O=C(NCCCN1CCOCC1)c1cc2cc(Cl)cc(Cl)c2oc1=O	none (no result: CYP2C19 activ, CYP2C9 inh, CYP2C19 inhib, CYP2C9 activ)
CCn1c(=O)n(CC)c2cc(S(=O)(=O)Nc3ccccc3C)c(C)cc21	CYP2C9 inh 75.5, CYP2C19 inhib 71.6
C=CCSc1nnc(NC(=O)CSc2nc3ccccc3[nH]2)s1	CYP2C9 inh 87, CYP2C19 inhib 62
COc1ccc(CCN2C(=O)C3C4C=CC(C4)C3C2=O)cc1OC (stereo unspecified)	CYP2C19 inhib 57
CCN(CC)C(=O)CSc1nc(O)cc(=O)n1CC	none
Cc1cc(Cl)cc(Cl)c1OCC(=O)NCc1ccco1	none
COc1ccc(C(C)=O)cc1CSc1nnc(C)s1	CYP2C19 inhib 66 (no result: sEH act, sEH inhibitor)
C=CCOc1ccc(/C(O)=C2/C(=O)C(=O)N(CCCn3ccnc3)C2c2cccs2)cc1 (stereo unspecified)	none
Cc1cccc(C)c1N(CC(=O)NN=C1CCCCCC1)S(C)(=O)=O	none
CCOC(=O)c1sc(NC(=O)c2ccc(Cl)s2)cc1C	sEH inhibitor 91.3
CCn1c(C(=O)N2CCC(C(=O)N3CCN(c4ccccn4)CC3)CC2)cc2sccc21	CYP2C19 inhib 65.2
Cc1oc(/N=C/c2ccc(Cl)cc2)c(C#N)c1C	none
COc1cc(C(=O)Nc2cc(Cl)ccc2C)c(-n2cnnn2)cc1OC	none
COC(=O)c1sc2ccccc2c1-n1cccc1C(=O)C(=O)Nc1ccc(C)cc1	CYP2C9 inh 100.4
Cn1c(=O)oc2cc(S(=O)(=O)NCCC(=O)NCCc3ccc(Cl)cc3)ccc21	none (no result: sEH act, sEH inhibitor)
COc1ccc(C)cc1NC(=O)CSc1nnc(-c2ccco2)n1N	none
O=C(O)c1ccc2c(c1)N(Cc1cccc(F)c1)C(=O)CS2	none
Cc1ccc(C)c(NC(=S)N(CCc2nc3cc(C)c(C)cc3[nH]2)Cc2cccnc2)c1	CYP2C9 inh 74
Cc1cc(C)nc(NS(=O)(=O)c2ccc(NC(=O)c3ccc4c(c3)OCO4)cc2)n1	CYP2C9 inh 52 (no result: sEH act, sEH inhibitor)
Cc1cccc(NC(=S)N2CCC(N(C)CC3CCCO3)CC2)c1C (stereo unspecified)	none
O=c1c2ccccc2n(Cc2cccc(F)c2)c(=O)n1C1CCCC1	none (no result: sEH act, sEH inhibitor)
CC(C)CSc1ncc(-c2cccc(C(F)(F)F)c2)cn1	none
Cc1cc(NC(=O)Cn2cnc3sc(C)c(-c4ccccc4)c3c2=O)no1	none (no result: CYP2C19 activ, CYP2C9 inh, CYP2C19 inhib, CYP2C9 activ)
O=C1NC(=O)c2cc(NC(=O)C3CCCCC3)ccc21	none
COc1ccccc1CNC(=O)C/C(C)=N/NC(=O)Cc1ccccc1	none
CC(C)(C)c1ccc(C(=O)Nc2cnccn2)cc1	none
CCOc1ccc(NS(=O)(=O)N(C)C)cc1	none
Cn1c(=O)n(CCc2ccccc2)c(=O)c2c1nc1n2CCN1Cc1ccco1	none
Cc1ccc(-c2noc(-c3cccs3)n2)cc1	none (no result: sEH act, sEH inhibitor)
COc1ccc(S(=O)(=O)N2CC(C(=O)O)Oc3ccc(CC(=O)O)cc32)cc1 (stereo unspecified)	none
COc1cc(C(=O)NCc2ccccn2)ccc1OCc1c(C)noc1C	none
O/N=C/c1cc(Cl)ccc1OCc1ccccc1Cl	CYP2C9 inh 61
COc1ccc(Cl)c(N2CCN(CCCNC(=O)Nc3ccc(C)cc3)CC2)c1	none
Cc1[nH]c2ccccc2c1C(=O)COC(=O)C1CC(=O)N(Cc2ccco2)C1 (stereo unspecified)	CYP2C19 inhib 56
COc1ccc(CN2CCN(C(=O)CC(C)C)CC2)c2ccccc12	CYP2C19 inhib 52
O=C(O)CCNC(=O)c1ccc(Br)o1	none (no result: sEH act, sEH inhibitor)
CCc1cccc(NC(=O)COc2ccccc2)c1	CYP2C19 inhib 51.6
CSc1ccc(S(=O)(=O)Nc2ccc3c4c(cccc24)CC3)cc1	CYP2C19 inhib 98
CC(C)CCN1C(=O)c2ccc(C(=O)OCn3nnc4ccccc4c3=O)cc2C1=O	none (no result: sEH act, sEH inhibitor)
CC(C)Cn1c(N)c(C(=O)COC(=O)C2=COCCO2)c(=O)n(C)c1=O	none (no result: CYP2C19 activ, CYP2C9 inh, CYP2C19 inhib, CYP2C9 activ)
O=C(NCc1ccccc1F)c1cccs1	CYP2C19 inhib 59
Cc1nc(NC(=O)CCCC(=O)Nc2nc(C)c(C)s2)sc1C	CYP2C9 inh 81
COc1ccc(-c2nc(-c3ccccc3)[nH]c(=O)c2C#N)cc1	CYP2C9 inh 65
Cc1cc([N+](=O)[O-])ccc1NCc1cccc2ccccc12	none (no result: CYP2C19 activ, CYP2C9 inh, CYP2C19 inhib, CYP2C9 activ)
CCn1nccc1C(=O)Nc1cc(Cl)cc(Cl)c1	none (no result: CYP2C19 activ, CYP2C9 inh, CYP2C19 inhib, CYP2C9 activ)
